Source: PubChem BioAssay AID493034 (The Scripps Research Institute Molecular Screening Center, 2011)
In all, about 2,400 compounds went through this assay and about 2,200 (92%) were called active.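 The calls were made as follows: active = mean inhibition over triplicate runs exceeds the cutoff derived for the earlier primary screen (cut at about 25% in these data); inactive = the rest.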 So high a share suggests a set chosen from earlier hits. The list shows a part of the results.

Biological target: Platelet-activating factor acetylhydrolase IB subunit alpha2 (Homo sapiens) (UniProt P68402)
Sequence (P68402 whole entry, looked up): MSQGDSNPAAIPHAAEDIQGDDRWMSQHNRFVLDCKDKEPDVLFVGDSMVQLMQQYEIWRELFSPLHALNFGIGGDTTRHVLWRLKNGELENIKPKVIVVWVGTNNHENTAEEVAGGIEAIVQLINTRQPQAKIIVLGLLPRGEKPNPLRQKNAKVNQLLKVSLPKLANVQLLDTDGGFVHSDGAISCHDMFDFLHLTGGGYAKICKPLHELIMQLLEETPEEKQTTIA
Experiment: PAFAH1B2 inhibitors, confirmation, biochemical, fluorescence polarization, FP-rhodamine probe, triplicate (AID 493034);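 also: 0% = enzyme with DMSO and 100% = wells lacking PAFAH1B2 protein; inhibitors lower polarization by leaving the probe unbound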
Details: recombinant PAFAH1B2, FP-rhodamine probe fluorescence polarization; at 3.39 µM; hits give high values

SMILES	inhibition
CC(NCc1ccc(OCc2ccc(Cl)cc2)cc1)C(O)c1ccccc1 (stereo not given)	68.7% (active)
N#Cc1c(N)[nH]c2ccc(Sc3ccccc3)cc12	33.8% (active)
CN1CCN(S(=O)(=O)c2ccc(Sc3nnnn3-c3ccccc3)c([N+](=O)[O-])c2)CC1	41.1% (active)
C=C(C)C(COc1c2occc2cc2ccc(=O)oc12)OC(C)(C)C(O)COc1c2occc2cc2ccc(=O)oc12 (stereo not given)	67.4% (active)
C[C@H](CO)N1C[C@H](C)[C@@H](CN(C)C(=O)Nc2ccc(C(F)(F)F)cc2)Oc2c(NC(=O)Nc3ccccc3)cccc2C1=O	42.3% (active)
O=C(O)C1=CC[C@@H](c2ccc(Cl)cc2)N(S(=O)(=O)c2ccc(Cl)cc2)[C@H]1c1ccc(Br)cc1	86.3% (active)
ONC(=Nc1ccc(Cl)cc1)c1ccccc1	23.1% (inactive)
CC(C)(C)OC(=O)[C@H]1[C@H](c2ccc([N+](=O)[O-])cc2)C2(C(=O)c3ccccc3C2=O)C2c3ccccc3C=NN21 (stereo not given in full)	73.7% (active)
O=C(O)CCc1ccc(S(=O)(=O)Nc2cc(C(F)(F)F)ccc2N2CCCC2)cc1	13.5% (inactive)
CC1CCN(S(=O)(=O)c2ccc(NC(=O)[C@@H]3CCCC[C@@H]3C(=O)O)cc2)CC1	39.3% (active)
Cc1ccc(S(=O)(=O)/N=C2\SC(CC(=O)Nc3ccc(F)cc3)C(=O)N2c2ccccc2)cc1 (stereo not given)	23.5% (inactive)
O=C(O)CCn1cc(/C=C\C(=O)c2ccc(Cl)cc2)c(-c2cccc(Br)c2)n1	41.1% (active)
COC(=O)c1sccc1NC(=O)CC1C(=O)NCCN1C(=O)Nc1ccc(OCc2ccccc2)cc1 (stereo not given)	52.2% (active)
CCOc1cc(Br)cc(C(c2c(C(=O)O)[nH]c3ccccc23)c2c(C(=O)O)[nH]c3ccccc23)c1O	62.7% (active)
CC(C(=O)O)N1C(=O)C2C3CC(C2C1=O)C1C(c2ccccc2)c2sc(=O)[nH]c2SC31 (stereo not given)	43.1% (active)
CC1CCN(S(=O)(=O)c2ccc(NC(=O)Cc3cccs3)cc2)CC1	19.6% (inactive)
CCc1ccc2[nH]c(O)c(N=NC3=NC(=O)CS3)c2c1	22.3% (inactive)
N#Cc1c(-c2ccccc2)nc(SCc2ccc(Cl)cc2)[nH]c1=O	40% (active)
O=C(CSc1ccccc1)NC(=O)NCc1ccccc1	21.7% (inactive)
O=C(COc1ccc(Cl)cc1)NNC(=O)C(=O)N1CCCCC1	19.2% (inactive)
Cc1ccc(S(=O)(=O)N2[C@@H](c3ccc(Cl)cc3)C(C(=O)O)=CC[C@H]2c2ccc(Cl)c(Cl)c2)cc1	85.8% (active)
Cc1ccc(S(=O)(=O)N2[C@@H](c3ccc(C(C)(C)C)cc3)C(C(=O)O)=CC[C@H]2c2ccc(Cl)c(Cl)c2)cc1	58.5% (active)
O=C(O)c1cccc(COc2ccc3c(c2)CCC3)c1	40% (active)
C=CCSc1n[nH]c2nc3c(c(=O)n12)C1(CCCC1)Cc1ccccc1-3	46.3% (active)
CCN(C(=O)COC(=O)c1cc(NS(=O)(=O)c2ccc(Cl)c([N+](=O)[O-])c2)ccc1O)C1CCCCC1	36.1% (active)

SMILES	inhibition
CC(NC(=O)CN1C(=O)NC(Cc2ccccc2)(Cc2ccccc2)C1=O)C12CC3CC(CC(C3)C1)C2 (stereo not given)	71.1% (active)
CC(=O)C[C@H](O)CC(=O)[C@H]1OC(=O)CCCCCCCCc2ccccc21	31.4% (active)
COc1ccccc1NC(=O)COC(=O)C12CC3CC(CC(Br)(C3)C1)C2	26.2% (active)
Cc1nc(SCCC(=O)O)c2cc(-c3ccccc3)sc2n1	33.6% (active)
O=C1OC[C@H]2CCCN2C(=O)[C@@H](CC(=O)N(CCO)Cc2ccccc2)C/C=C\C[C@@H]1Cc1ccc(F)cc1	27.5% (active)
NNC(=S)NC1CCCCCCCCCCC1	47.2% (active)
N=c1c(S(=O)(=O)c2ccc(Cl)cc2)cc2c(=O)n3ccccc3nc2n1CCN1CCOCC1	22.3% (inactive)
O=C1OC[C@@H]2CCCN2C(=O)[C@@H](CC(=O)N(CCO)Cc2ccccc2)C/C=C\C[C@H]1Cc1ccc(F)cc1	29.1% (active)
CNC(=S)N(Cc1ccc(OC)cc1)C1CC(=O)N(c2ccc(Cl)cc2)C1=O (stereo not given)	23.9% (inactive)
O=[N+]([O-])c1ccc(S(=O)(=O)NNC(=S)NCCc2ccccc2)cc1	38.5% (active)
CC(C(=O)Nc1ccccc1-c1ccccc1)N1CCN(S(=O)(=O)c2ccccc2)CC1 (stereo not given)	22% (inactive)
Cc1ccc(C)c(NC(=S)NCCSc2ccc(Cl)cc2)c1	23.1% (inactive)
O=[N+]([O-])c1cc(-c2cnc3ccccc3n2)ccc1Oc1ccc(Br)cc1	51.6% (active)
CCn1c(SCC(N)=O)nc2c(c1=O)C1(CCCC1)Cc1ccccc1-2	20.1% (inactive)
Cc1ccc(S(=O)(=O)N2[C@@H](c3ccc(Cl)cc3)C(C(=O)O)=C[C@H]2C(C)(C)C)cc1	21% (inactive)
Cc1c(N=C2C=C(Br)C(=O)C(Br)=C2)c(=O)n(-c2ccccc2)n1C	20.8% (inactive)
Cc1cc(C)cc(NC(=O)Nc2ccc(-n3ccc(C(F)(F)F)n3)cc2)c1	0.5% (inactive)
OC(c1ccc(F)cc1)(C1CCCCC1)C(CN1CCOCC1)c1ccccc1 (stereo not given)	23.5% (inactive)
Cc1ccc(S(=O)(=O)CCC(=O)NCCN2C(=O)S/C(=C/c3ccc(F)cc3)C2=O)cc1	21.1% (inactive)
N=c1c[n+](-c2ccc(Cl)cc2)[n-]o1	18.1% (inactive)
CCN(CC(=O)Nc1ccc(NC(C)=O)cc1)Cc1c(O)ccc2cc(Br)ccc12	59.1% (active)
CC(C)(C)n1cnc2cc(NCc3ccc(Br)cc3)ccc21	35.2% (active)
C[C@H](NC(=O)c1nc[nH]c1C(=O)NCC(=O)OCc1ccccc1)c1ccccc1	23.8% (inactive)
CNc1nc(NCCOC23CC4CC(CC(C4)C2)C3)nc(OCC(F)(F)F)n1	22.2% (inactive)
CCOC(=O)CSc1nnc(NC(=O)CN2CCN(C=O)CC2)s1	3.79% (inactive)

SMILES	inhibition
NC(=NCCc1ccc(Cl)cc1)NS(=O)(=O)c1ccccc1	49.9% (active)
CC(Oc1ccc2c(-c3ccccc3)cc(=O)oc2c1)C(=O)NC(Cc1c[nH]c2ccc(O)cc12)C(=O)O (stereo not given)	55.9% (active)
CCOc1ccc2nc(NC(=O)CSc3nc(-c4ccccc4)c(C#N)c(=O)[nH]3)sc2c1	81.7% (active)
Cc1nc(-c2cccc(S(=O)(=O)N3CCC(C)CC3)c2)cs1	23.7% (inactive)
O=C1NC[C@H](c2ccccc2)OC(=O)[C@H](Cc2ccc(F)cc2)C/C=C\C[C@H]1CC(=O)N(CCO)Cc1ccccc1	49.6% (active)
CCC1=NN2C(=N)/C(=C\c3cccn3-c3ccc(Cl)cc3)C(=O)N=C2S1	36.4% (active)
Cc1ccc(O)c(N=Cc2cc(Cc3ccccc3)cc([N+](=O)[O-])c2O)c1	20.2% (inactive)
O=C(O)c1[nH]c2ccccc2c1C(c1cc(Cl)cc([N+](=O)[O-])c1O)c1c(C(=O)O)[nH]c2ccccc12	43.8% (active)
CC(C)C1Nc2ccc(S(N)(=O)=O)cc2C2C=CCC21 (stereo not given)	23% (inactive)
CN(C)C(=O)NC1CCCCCCCCCCC1	22.7% (inactive)
CC(NC(=O)COC(=O)C12CC3CC(CC(Br)(C3)C1)C2)c1ccccc1 (stereo not given)	31% (active)
N#Cc1ccc(S(=O)(=O)N2CCc3[nH]c4ccc(F)cc4c3C2)cc1	31.2% (active)
C[C@H](CO)N1C[C@H](C)[C@@H](CN(C)C(=O)Nc2ccc(C(F)(F)F)cc2)Oc2c(NC(=O)Nc3ccc4c(c3)OCO4)cccc2C1=O	44.2% (active)
CC1CCN(S(=O)(=O)c2ccc(N/N=C(/C#N)C(N)=O)cc2)CC1	27.9% (active)
CC(C)(c1ccc(O)cc1)c1ccc(O)cc1	42.2% (active)
S=C(NCCc1ccc(Cl)cc1)NC1CCCCC1	22.8% (inactive)
O=C(NCc1ccccc1)C12CC3CC(CC(Br)(C3)C1)C2	27.1% (active)
Cc1c(NC(=O)CCSc2ccc(Cl)cc2)c(=O)n(-c2ccccc2)n1C	24% (inactive)
COc1ccc(NC(=O)N(C)C[C@H]2Oc3c(NC(=O)Nc4ccc(C(F)(F)F)cc4)cccc3C(=O)N([C@H](C)CO)C[C@@H]2C)cc1	28.7% (active)
CN(CC(=O)Nc1ccc(C#N)cc1)Cc1ccc(Cl)cc1	19.9% (inactive)
NC1=NC(=O)/C(=C/c2cn(CCC(=O)O)nc2-c2ccc(F)cc2)S1	38.2% (active)
NC1=NC(=O)/C(=C/c2cn(CCC(=O)O)nc2-c2ccc(Cl)cc2)S1	24.1% (active)
CCC(C)CCCCCCCCCCC(=O)O (stereo not given)	16.6% (inactive)
CCOC(=O)c1ccccc1NC(=O)CSc1nnc(C)c(=O)[nH]1	22.2% (inactive)
Nc1nc(-c2ccc(F)cc2)cs1	55.6% (active)

SMILES	inhibition
O=C(O)C/C(=C\c1cc2c(cc1Br)OCO2)c1nc2ccccc2s1	22.2% (inactive)
C[C@@H]1CN([C@H](C)CO)C(=O)c2cccc(NC(=O)Nc3ccc(F)cc3)c2O[C@H]1CN(C)C(=O)Nc1ccc(C(F)(F)F)cc1	39.6% (active)
O=C(CNC(=O)OCc1ccccc1)Oc1cc2oc(=O)cc(-c3ccccc3)c2cc1Cl	50.6% (active)
Cc1ccc(S(=O)(=O)N2CCC(=O)N(C(COC(=O)Nc3ccccc3)Cc3ccccc3)CC2)cc1 (stereo not given)	32.5% (active)
Cn1nc(C(=O)NCCc2ccc(Cl)cc2)c2c1-c1ccccc1S(=O)(=O)C2	23.3% (inactive)
COc1cc(/C=N/N(C)S(=O)(=O)c2ccc(C)cc2)cc([N+](=O)[O-])c1O	30.5% (active)
Clc1ccc(SCCn2ccnc2)cc1	37.8% (active)
CCC[C@@H]1CCCO[C@@](C(=O)NCc2ccccn2)(C(F)(F)F)C1	20% (inactive)
S=c1[nH]nc(-c2ccc(Cl)cc2)n1Cc1ccccc1	32% (active)
CCCCOc1ccc(S(=O)(=O)NC(=O)NCc2ccc(OCCC)cc2)cc1	32.1% (active)
CC(=O)c1sc(NC(=O)C2(F)C(F)(F)C(F)(F)C(F)(F)C(F)(F)C2(F)F)nc1C	28.6% (active)
Cc1ccc(C)c(NC(=O)CN(C)C(=O)c2ccc3[nH]c4c(c3c2)CC(C)CC4)c1 (stereo not given)	29.8% (active)
CC(C)CNC(=O)c1cccc(NC(=O)CSc2ccc(Cl)cc2)c1	22.5% (inactive)
CC(C)C(C(=O)Nc1nccs1)c1ccc(Cl)cc1 (stereo not given)	17.2% (inactive)
CC(CC(=O)NCCc1ccc(Cl)cc1)S(=O)(=O)c1ccc2c(c1)NC(=O)CO2 (stereo not given)	22.4% (inactive)
CC(OC(=O)C1=COCCO1)C(=O)Nc1ncc(Cl)cc1Cl (stereo not given)	3.49% (inactive)
CCn1c(SCC(=O)N(C)C)nc2cc(S(=O)(=O)N3CCOCC3)ccc21	4.4% (inactive)
CC(C)(C)NC(=O)C(=O)NNC(=O)COc1ccc(Br)cc1	23.5% (inactive)
Cc1ccc(-n2cccc2/C=C2\C(=N)N3N=C(c4ccco4)SC3=NC2=O)cc1	38.1% (active)
O=C(OCCc1ccccc1)c1cc(O)c(O)c(O)c1	34.3% (active)
CC(Oc1ccc(Cl)cc1)C(=O)OCC(=O)Nc1ncc(Cl)cc1Cl (stereo not given)	23.2% (inactive)
O=C(CSc1n[nH]c(-c2ccc(S(=O)(=O)N3CCCCC3)cc2)n1)Nc1nccs1	44.6% (active)
Cc1noc(C)c1COc1ccccc1C(=O)NC(C)c1ccc(Cl)cc1 (stereo not given)	15.7% (inactive)
Clc1ccc(COc2cccc(CNCc3ccncc3)c2)cc1	19.2% (inactive)
Cc1noc(NS(=O)(=O)c2ccc(NC(=O)CC34CC5CC(CC(Br)(C5)C3)C4)cc2)c1C	30.9% (active)
